Results filed as inconclusive are left out. The source made the active and inactive calls. Calls come from the whole dose curve.
Experiment: Primary qHTS for inhibitors of MERS-S pseudo-typed particle cell entry (AID 1479149); note: nearly all actives have a fitted effect of over 60% in size
Details: MERS-S pseudotyped particle entry, luciferase; series mostly up to 57.1 µM; activity change, negative = inhibition: at the top concentration
% is set by controls: 0 for no effect and ±100 for the full control effect.

SMILES	outcome	activity change, negative = inhibition
COCCCOc1ccnc(CS(=O)c2nc3ccccc3[nH]2)c1C (stereo unspecified)	inactive	–
CC(C)NCC(O)c1ccc(NS(C)(=O)=O)cc1 (stereo unspecified)	inactive	–
CN[C@@H]1[C@H](O)[C@H](NC)[C@H]2O[C@@]3(O)C(=O)C[C@@H](C)O[C@H]3O[C@@H]2[C@H]1O	inactive	–
COc1cccc(OC)c1C(=O)N[C@@H]1C(=O)N2[C@@H]1SC(C)(C)[C@@H]2C(=O)O	inactive	–
O=C(Oc1ccccc1)c1ccccc1O	inactive	–
CCC(Cc1c(I)cc(I)c(N)c1I)C(=O)O (stereo unspecified)	–	-10.1% (inactive)
CCCN1CCCC[C@H]1C(=O)Nc1c(C)cccc1C	inactive	–
NS(=O)(=O)c1cc(C(=O)NN2C[C@H]3[C@H]4CCC(C4)[C@H]3C2)ccc1Cl	inactive	–
CCCCCCCC/C=C/C(=O)O	inactive	–
COc1cc2c(Nc3ccc(Br)cc3F)ncnc2cc1OCC1CCN(C)CC1	inactive	–
Cc1cc2cc3c(C)cc(=O)oc3c(C)c2o1	inactive	–
CCOC(=O)C1=C(C)NC(C)=C(C(=O)OC)C1c1cccc([N+](=O)[O-])c1 (stereo unspecified)	inactive	–
Oc1ccc(OCc2ccccc2)cc1	inactive	–
Nc1ccn([C@@H]2CS[C@H](CO)O2)c(=O)n1	inactive [at 114 µM]	–
CC(=O)CC(c1ccc([N+](=O)[O-])cc1)c1c(O)c2ccccc2oc1=O (stereo unspecified)	inactive	–
CC(=O)OCC[N+](C)(C)C	inactive	–
CN[C@@H]1CCc2[nH]c3ccc(C(N)=O)cc3c2C1	inactive	–
NC(=O)NC(=O)Cc1ccccc1	inactive	–
Cc1oc(=O)oc1COC(=O)[C@@H]1N2C(=O)[C@@H](NC(=O)[C@H](N)c3ccccc3)[C@H]2SC1(C)C	–	3.13% (inactive)

SMILES	outcome	activity change, negative = inhibition
NC(=O)c1cnccn1	inactive	–
Nc1c(I)cc(I)c(C(=O)N(CCC(=O)O)c2ccccc2)c1I	inactive	–
CCCC(=O)O[C@]1(C(=O)CO)CC[C@H]2[C@@H]3CCC4=CC(=O)CC[C@]4(C)[C@H]3[C@@H](O)C[C@@]21C	inactive	–
COc1ccc2cc1Oc1cc3c(cc1OC)CC[N+](C)(C)[C@H]3Cc1ccc(cc1)Oc1c(OC)c(OC)cc3c1[C@@H](C2)[N+](C)(C)CC3	inactive	–
CN1C(C(=O)Nc2ccccn2)=C(O)c2ccccc2S1(=O)=O	–	2.22% (inactive)
NCCNCCNCCNCCN	inactive [at 11.4 µM]	–
CCOC(=O)/C=C(C)/C=C/C=C(C)/C=C/c1c(C)cc(OC)c(C)c1C	–	6.9% (inactive)
O=C(O)CCCCCCCC(=O)O	inactive	–
CC(C)(C)NCC(O)COc1ccccc1OCC1CCCO1 (stereo unspecified)	inactive	–
COc1cnc(NS(=O)(=O)c2ccc(N)cc2)nc1	inactive	–
NCCNCCNCCN	inactive	–
C[N+](C)(C)CCOC(N)=O	–	-2.05% (inactive)
C[C@]12CCC(=O)C=C1CC[C@@H]1[C@@H]2[C@@H](O)C[C@@]2(C)[C@H]1CC[C@]2(O)C(=O)COC(=O)CCC(=O)O	inactive	–
CCC1(C)CC(=O)NC1=O (stereo unspecified)	inactive	–
CCCCCCCCCCCCCCCCOP(=O)([O-])OCC[N+](C)(C)C	inactive	–
O=c1cc[nH]c(=O)[nH]1	inactive	–
CC(=O)CC/C=C(\C)CC/C=C(\C)CC/C=C(\C)CCC=C(C)C	inactive	–
CC(C(=O)O)c1ccc2c(c1)[nH]c1ccc(Cl)cc12 (stereo unspecified)	inactive	–
CCCCCCCCCCCCOCCO	inactive	–

Experiment: Primary qHTS for Vero E6 cytotoxicity: counterscreen for inhibitors of SARS-S pseudo-typed particle cell entry (AID 1479150)
Details: cell viability; series mostly up to 57.1 µM; activity change, negative = cytotoxicity: at the top concentration

SMILES	activity change, negative = cytotoxicity	outcome
COCCCOc1ccnc(CS(=O)c2nc3ccccc3[nH]2)c1C (stereo unspecified)	1.12% (inactive)	–
CC(C)NCC(O)c1ccc(NS(C)(=O)=O)cc1 (stereo unspecified)	–	inactive
CN[C@@H]1[C@H](O)[C@H](NC)[C@H]2O[C@@]3(O)C(=O)C[C@@H](C)O[C@H]3O[C@@H]2[C@H]1O	–	inactive
COc1cccc(OC)c1C(=O)N[C@@H]1C(=O)N2[C@@H]1SC(C)(C)[C@@H]2C(=O)O	–	inactive
O=C(Oc1ccccc1)c1ccccc1O	–	inactive
CCC(Cc1c(I)cc(I)c(N)c1I)C(=O)O (stereo unspecified)	-3.56% (inactive)	–
CCCN1CCCC[C@H]1C(=O)Nc1c(C)cccc1C	0.325% (inactive)	–
NS(=O)(=O)c1cc(C(=O)NN2C[C@H]3[C@H]4CCC(C4)[C@H]3C2)ccc1Cl	–	inactive
CCCCCCCC/C=C/C(=O)O	-12.9% (inactive)	–
COc1cc2c(Nc3ccc(Br)cc3F)ncnc2cc1OCC1CCN(C)CC1	-13.4% (inactive)	–
Cc1cc2cc3c(C)cc(=O)oc3c(C)c2o1	–	inactive
CCOC(=O)C1=C(C)NC(C)=C(C(=O)OC)C1c1cccc([N+](=O)[O-])c1 (stereo unspecified)	4.07% (inactive)	–
Oc1ccc(OCc2ccccc2)cc1	-7.04% (inactive)	–
Nc1ccn([C@@H]2CS[C@H](CO)O2)c(=O)n1	0.506% [at 114 µM] (inactive)	–
CC(=O)CC(c1ccc([N+](=O)[O-])cc1)c1c(O)c2ccccc2oc1=O (stereo unspecified)	–	inactive
CC(=O)OCC[N+](C)(C)C	1.71% (inactive)	–
CN[C@@H]1CCc2[nH]c3ccc(C(N)=O)cc3c2C1	4.12% (inactive)	–
NC(=O)NC(=O)Cc1ccccc1	–	inactive
Cc1oc(=O)oc1COC(=O)[C@@H]1N2C(=O)[C@@H](NC(=O)[C@H](N)c3ccccc3)[C@H]2SC1(C)C	-15.1% (inactive)	–

SMILES	activity change, negative = cytotoxicity	outcome
NC(=O)c1cnccn1	–	inactive
Nc1c(I)cc(I)c(C(=O)N(CCC(=O)O)c2ccccc2)c1I	-10.2% (inactive)	–
CCCC(=O)O[C@]1(C(=O)CO)CC[C@H]2[C@@H]3CCC4=CC(=O)CC[C@]4(C)[C@H]3[C@@H](O)C[C@@]21C	–	inactive
COc1ccc2cc1Oc1cc3c(cc1OC)CC[N+](C)(C)[C@H]3Cc1ccc(cc1)Oc1c(OC)c(OC)cc3c1[C@@H](C2)[N+](C)(C)CC3	-5.56% (inactive)	–
CN1C(C(=O)Nc2ccccn2)=C(O)c2ccccc2S1(=O)=O	–	inactive
NCCNCCNCCNCCN	1.23% [at 11.4 µM] (inactive)	–
CCOC(=O)/C=C(C)/C=C/C=C(C)/C=C/c1c(C)cc(OC)c(C)c1C	–	inactive
O=C(O)CCCCCCCC(=O)O	–	inactive
CC(C)(C)NCC(O)COc1ccccc1OCC1CCCO1 (stereo unspecified)	–	inactive
COc1cnc(NS(=O)(=O)c2ccc(N)cc2)nc1	–	inactive
NCCNCCNCCN	–	inactive
C[N+](C)(C)CCOC(N)=O	–	inactive
C[C@]12CCC(=O)C=C1CC[C@@H]1[C@@H]2[C@@H](O)C[C@@]2(C)[C@H]1CC[C@]2(O)C(=O)COC(=O)CCC(=O)O	–	inactive
CCC1(C)CC(=O)NC1=O (stereo unspecified)	-9.24% (inactive)	–
CCCCCCCCCCCCCCCCOP(=O)([O-])OCC[N+](C)(C)C	-22.8% (inactive)	–
O=c1cc[nH]c(=O)[nH]1	–	inactive
CC(=O)CC/C=C(\C)CC/C=C(\C)CC/C=C(\C)CCC=C(C)C	–	inactive
CC(C(=O)O)c1ccc2c(c1)[nH]c1ccc(Cl)cc12 (stereo unspecified)	–	inactive
CCCCCCCCCCCCOCCO	-13.4% (inactive)	–
